# About 14,000 (4.5%) of roughly 310,000 compounds showed an effect of 50% or more. The effect is printed as a negative number. The sample holds strong results, similar compounds and a random draw of the others, so the mix is not that of the screen.
# Target: human ether-à-go-go-related gene (hERG) potassium channel (human, UniProt Q12809)
# Assay: primary screen, population patch clamp on CHO cells stably expressing hERG; higher = less effect of the substance
# 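Further: peak tail current of the secondary pulse compared with the same well before compound.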
# human ether-à-go-go-related gene (hERG) potassium channel, sequence (Q12809 whole entry, looked up): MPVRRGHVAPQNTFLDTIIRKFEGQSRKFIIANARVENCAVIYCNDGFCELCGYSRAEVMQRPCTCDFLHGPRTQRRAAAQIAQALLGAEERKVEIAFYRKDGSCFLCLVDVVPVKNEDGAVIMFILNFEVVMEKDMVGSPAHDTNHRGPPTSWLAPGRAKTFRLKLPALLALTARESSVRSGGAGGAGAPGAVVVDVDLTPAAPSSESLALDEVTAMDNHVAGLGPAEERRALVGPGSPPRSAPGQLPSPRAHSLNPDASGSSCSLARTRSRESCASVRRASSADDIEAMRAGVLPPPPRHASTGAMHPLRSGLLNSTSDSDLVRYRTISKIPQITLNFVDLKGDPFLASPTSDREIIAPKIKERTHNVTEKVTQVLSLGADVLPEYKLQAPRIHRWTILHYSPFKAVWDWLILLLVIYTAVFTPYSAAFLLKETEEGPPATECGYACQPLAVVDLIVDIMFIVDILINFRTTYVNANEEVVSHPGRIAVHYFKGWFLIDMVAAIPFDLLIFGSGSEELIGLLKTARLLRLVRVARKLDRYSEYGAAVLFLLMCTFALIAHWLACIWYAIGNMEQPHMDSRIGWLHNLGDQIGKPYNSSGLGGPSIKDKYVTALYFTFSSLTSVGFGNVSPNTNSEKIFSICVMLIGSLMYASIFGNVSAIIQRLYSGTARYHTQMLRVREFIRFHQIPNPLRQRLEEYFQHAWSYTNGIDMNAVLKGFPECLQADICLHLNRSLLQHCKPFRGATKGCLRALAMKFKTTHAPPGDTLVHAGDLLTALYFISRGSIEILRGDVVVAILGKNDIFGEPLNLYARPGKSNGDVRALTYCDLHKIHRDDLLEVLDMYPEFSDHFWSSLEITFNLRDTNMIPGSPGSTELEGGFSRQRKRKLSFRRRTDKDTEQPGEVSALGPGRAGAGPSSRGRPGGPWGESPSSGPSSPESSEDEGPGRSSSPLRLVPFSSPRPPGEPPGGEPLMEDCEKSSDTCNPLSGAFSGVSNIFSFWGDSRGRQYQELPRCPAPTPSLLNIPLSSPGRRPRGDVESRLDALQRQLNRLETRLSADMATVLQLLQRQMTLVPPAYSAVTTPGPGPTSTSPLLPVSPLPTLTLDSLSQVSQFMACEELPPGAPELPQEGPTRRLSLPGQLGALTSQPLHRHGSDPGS
row,SMILES,"hERG current change (%, negative = inhibition) at 10uM [%]"
1,O=S(=O)(c1cccc(F)c1)N1CCN(C(=S)NCc2ccccc2)CC1,-0.89
2,CCOC(=O)c1c(NC(=S)N2CCOCC2)sc2c1CCN(C(=O)OCC)C2,-1.31
3,O=[N+]([O-])c1cc(Cl)ccc1NCCc1ccccn1,-16.8
4,O=C1N/C(=N\N=C\c2cccs2)SC1Cc1ccc(Cl)cc1 (stereo not drawn),-8.96
5,O=C1NC2=C(CCc3ccccc32)C(c2ccc(Br)cc2)N1 (stereo not drawn),-56.3
6,CCOC(=O)c1cnc(SCCN2CCOCC2)nc1N,9.59
7,O=C(O)COCC(=O)N1CCCN(c2nccc(C(F)(F)F)n2)CC1,17.7
8,COCC1CCCCN1Cc1cn[nH]c1-c1ccc2cc(OC)ccc2c1 (stereo not drawn),-70.2
9,O=C(CCC(=O)Nc1ccc(F)cc1)N/N=C/c1cccnc1,17.8
10,COc1ccc(C)cc1C(=O)CCC(=O)NCCc1ccc(S(N)(=O)=O)cc1,19.6
11,CCOC(=O)CN1C(=O)C(C)(C)Oc2ccc(C(=O)Nc3ccccc3OC)cc21,-6.76
12,CCCCc1nc2ccccc2c(C(=O)O)c1C,7.29
13,COc1nnc(-c2ccc(C)c(S(N)(=O)=O)c2)c2ccccc12,4.8
14,Cc1ccc(N(C(=O)c2nsc(Cl)c2Cl)C(C(=O)NC2CCCC2)c2ccc(O)cc2)cc1C (stereo not drawn),9.52
15,COc1ccc(/C=N/NC(=O)c2cccc(OC(F)(F)C(F)F)c2)c(OC)c1OC,-3.77
16,O=S(=O)(c1ccc(F)cc1)N1CCC(c2nc3ccccc3[nH]2)CC1,-2.46
17,COc1cc2c(cc1OC)CN(CCC(=O)c1ccc(Br)cc1)CC2,-66.9
18,O=C(CSc1nc2ccsc2c(=O)n1Cc1ccccc1)NCC1CCCO1 (stereo not drawn),-25.7
19,Cc1cc(C(=O)OCC(=O)Nc2cccc(S(N)(=O)=O)c2)c2ccccc2n1,-4.62
20,COCCNC(=O)c1cc2sccc2n1C,1.67
21,C=CCOc1ccccc1CN1CCCCCC1,-18.9

row,SMILES,"hERG current change (%, negative = inhibition) at 10uM [%]"
1,CCOC(=O)C1=C(COc2ccccc2)NC(=O)NC1c1ccc2ccccc2c1 (stereo not drawn),-12.3
2,CCOc1ccc(NC(=O)CN(C)C(=O)c2cc([N+](=O)[O-])ccc2N2CCOCC2)cc1OCC,-52.5
3,Cc1sc2nc(C)n(/N=C/c3ccccc3O)c(=O)c2c1C,-7.37
4,COc1ccccc1CNC(=O)CC(C)c1ccccc1 (stereo not drawn),4.63
5,COc1ccc(NC(=O)C(OC(=O)c2cnccn2)c2ccccc2)cc1Cl (stereo not drawn),24.7
6,COc1ccc(C2=NS(=O)(=O)N(C)C(C(=O)Nc3ccc4c(c3)OCO4)=C2)cc1,-4.37
7,O=C(Nc1ccccc1)c1nccn1Cc1ccc(F)cc1,-10.9
8,Cn1c(CCN2CCCCC2)nc2cc(NS(=O)(=O)c3ccc(F)cc3)ccc21,-67.6
9,COCCN1C(=O)c2ccccc2C(C(=O)Nc2ccc3c(c2)OCCO3)C1c1ccc(F)cc1 (stereo not drawn),17.1
10,COc1cccc2cc(C(=O)NCCC3=CCCCC3)c(=O)oc12,2.79
11,Cc1ccc2nc(N3CCN(C(=O)c4cccs4)CC3)c(C#N)cc2c1,-76.9
12,Cn1c(=O)c2c(nc(Br)n2CC(=O)c2cccs2)n(C)c1=O,-6.03
13,O=C(NC1CCCC1)C(c1ccncc1)N(CCCN1CCOCC1)C(=O)c1ccc(-c2ccccc2)[nH]1 (stereo not drawn),-61.1
14,Cc1c(C(=O)OCC(=O)c2ccc3c(c2)OCCO3)oc2ccccc12,4.75
15,CCOC(=O)C1(Cc2ccc(Cl)cc2)CCN(Cc2cnc(N)nc2)CC1,-74.7
16,COC(=O)c1scc(C)c1NC(=O)Nc1ccccc1,3.91
17,Cc1ccc(NC(=O)/C(=C\c2cccnc2)NC(=O)c2ccccc2)cc1,-46
18,COc1ccc(C(=O)N/C(=C\c2ccco2)C(=O)NCc2ccco2)cc1,-19.7
19,O=C(O)c1ccc(COc2ccccc2[N+](=O)[O-])o1,14.8
20,CC(NC(=O)c1c(F)cccc1Cl)c1ccc(-n2ccnc2)cc1 (stereo not drawn),-27
21,O=C(Nc1ccc(F)cc1)N1CCN(CCc2ccccc2)CC1,-52.3

row,SMILES,"hERG current change (%, negative = inhibition) at 10uM [%]"
1,O=C1c2ccccc2C(=O)N1CCCCN(C(=O)c1cc([N+](=O)[O-])cc([N+](=O)[O-])c1)c1ccc(Cl)cc1,5.87
2,O=C(O)CCCNc1cc(N2CCN(C(=O)c3ccco3)CC2)c2noc3c2c1C(=O)c1ccccc1-3,19
3,COc1ccccc1NC(=O)c1ccc(C(=O)c2ccccc2)o1,-69.4
4,COc1ccc(CNC(=O)c2ccc(-c3ccccc3)cc2)cc1OC,0.777
5,COc1ccc(OCC(=O)Nc2ccc3c(c2)nc(CCn2ccccc2=O)n3C)cc1,-10.8
6,O=S1(=O)CCS(=O)(=O)C1c1ccccc1,-1.95
7,Cc1ccc(Nc2nc(N)nc(CN3CCC(C)CC3)n2)c(C)c1,-57.8
8,COc1ccc(CNC(=S)NCc2ccc(F)cc2)cc1,-23.5
9,Nc1sc(-c2ccccc2)cc1C(=O)N/N=C/c1ccc(Cl)cc1,18.1
10,CN1N=C(C(=O)N2CCc3c([nH]c4ccccc34)C2c2c(F)cccc2Cl)CCC1=O (stereo not drawn),-97.3
11,Cc1ccc2nc(SCC(=O)Nc3cc([N+](=O)[O-])ccc3F)[nH]c2c1,-57.4
12,O=C(CN1C(=O)c2ccccc2S1(=O)=O)N1CCN(c2ccc(F)cc2)CC1,-7.37
13,Cc1ccc(S(=O)(=O)Nc2cc(C)on2)cc1,15.4
14,CCOC(=O)N1CCN(CC(O)COC(CC)c2ccccc2)CC1.Cl (stereo not drawn),-19.6
15,COc1ccc(CCNC(=O)C(=O)NCC2CCCN2S(=O)(=O)c2cccs2)cc1 (stereo not drawn),-32.9
16,COc1cc([N+](=O)[O-])ccc1NC(=O)CN1CCCC1,3.84
17,C/C(=N\NC(=O)c1nn(C)c(C)c1Br)c1cccc(NC(=O)c2ccoc2C)c1,-23.2
18,COc1ccc(CCN2CC(O)=C(c3nc(C)cs3)C2=N)cc1OC,-21.8
19,COc1ccc(/C=C/C(=O)Nc2ccc(NC(C)=O)cc2)cc1S(=O)(=O)N1CCOCC1,1.65
20,O=C(N/N=C/c1ccco1)c1cc([N+](=O)[O-])cc([N+](=O)[O-])c1,6.85
21,CCN(CC(=O)NCc1ccc(F)cc1)C(=O)c1oc2ccccc2c1C,-43.9

row,SMILES,"hERG current change (%, negative = inhibition) at 10uM [%]"
1,COc1ccc(CCNc2ncnc3c2nnn3Cc2ccccc2)cc1,13
2,CCN1CCN(c2cc(C)c3cc(NC(=O)c4ccc(OC)c(OC)c4)ccc3n2)CC1,-46
3,CC(=O)c1ccc(OCC(C)C)c(CC(C(N)=O)C(N)=O)c1,19.2
4,Cc1ccc2c(CN3CCN(CCO)CC3)cc(=O)oc2c1,-74.9
5,CCOC(=O)C(Sc1ncn[nH]1)c1ccccc1 (stereo not drawn),-3.76
6,O=c1cccc2n1CC1CC2CN(c2ncnc3c2cnn3-c2ccccc2)C1 (stereo not drawn),-30
7,CC(C)Cc1ccc(CN2CCCC(NC(=O)CCN3CCOCC3)C2)cc1 (stereo not drawn),-37.4
8,O=C1c2cccc(Cl)c2C(=O)c2c1cccc2N1CCCC1,-9.16
9,CCCCc1nnc(NC(=O)CSc2nc(O)c(-c3ccccc3)c(=O)[nH]2)s1,1.48
10,O=C(CC12CC3CC(CC(C3)C1)C2)NC1CC1,23.2
11,O=C(Nc1cccc(-c2cccc(Cl)c2)c1)C1CCN(Cc2ccccn2)CC1,-77.8
12,COc1cccc(NC(=O)c2oc3ccccc3c2NC(=O)c2ccc3c(c2)OCO3)c1,5.18
13,CCN(C(=O)c1ccccc1F)c1nc(-c2ccc(OC)cc2)cs1,22.8
14,CCOC(=O)C1=C(CN2CCN(C(=O)c3ccco3)CC2)NC(=O)NC1c1ccc(F)cc1 (stereo not drawn),-62.9
15,O=C(NCCc1ccc(Cl)cc1)C1CCN(S(=O)(=O)N2CCCCC2)CC1,-5.98
16,O=C(Nc1nnc(SCc2ccccc2Cl)s1)c1cccc([N+](=O)[O-])c1,-3.26
17,O=C(/C=C/c1ccc(Cl)cc1)NC(=S)N1C[C@H]2C[C@H](C1)c1cccc(=O)n1C2,-53.1
18,Cc1cc(C)nc(N(C#N)Cc2ccc(Br)cc2)n1,4.33
19,COC(=O)NCC(c1ccco1)N1CCN(c2ccc(F)cc2)CC1 (stereo not drawn),-1.75
20,O=C(Cc1ccc(NC2=NC3CS(=O)(=O)CC3S2)cc1)NCc1ccccc1Cl (stereo not drawn),6.5
21,CCOC(=O)C1=C(C)N(C)C(=S)NC1c1ccc(Cl)cc1 (stereo not drawn),-21.5

# Source: paper PMC4336329 (PLoS ONE, 2015)
